In the library only some 1.1% were active in any assay of this set; here they are far more common.
USP2a inh: USP2a (human) protease inhibition | O75604 | USP2 core, Ub-CHOP2 coupled fluorogenic reporter, 485/531 | Potency, µM (top dose mostly 38.3 µM), without a hit: at the top dose activity change, negative = inhibition, most hits filed as inhibitors | 0.01% of 330,000 active | AID 463254;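 note: plate controls were DMSO wells for no effect and full inhibition by NEM control for full effect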
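USP2 core (10nM final) preincubated 30min RT with compound in 20mM Tris-HCl pH 8.0, 2mM CaCl2, 2mM beta-mercaptoethanol, 0.05% CHAPS; 25nM Ub-CHOP2 plus 25nM reporter substrate added, fluorescence (Ex485/Em531) read after 60min.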
TSG101-PTAP inh: blocks PTAP/TSG101 interaction to inhibit HIV-1 budding. Potency, µM (series often up to 115 µM), for inactives: top-dose activity change, negative = inhibition, hits mostly inhibitors. Fluorescence polarization, FITC-PTAP peptide / Tsg101 binding. Q99816. 340,000 tested, under 10 active; active = well fitted inhibition curve with a large enough effect in the main read-out, with a control signal flat, not every such curve was filed as active; inconclusive = small, poorly fitted or top-dose-only effect, or effect the other way, or a change in a side signal; inactive = no such curve, though single readings can be large or run the other way; note: % of control where 0% means no effect
Target sequence (Q99816 whole entry, looked up): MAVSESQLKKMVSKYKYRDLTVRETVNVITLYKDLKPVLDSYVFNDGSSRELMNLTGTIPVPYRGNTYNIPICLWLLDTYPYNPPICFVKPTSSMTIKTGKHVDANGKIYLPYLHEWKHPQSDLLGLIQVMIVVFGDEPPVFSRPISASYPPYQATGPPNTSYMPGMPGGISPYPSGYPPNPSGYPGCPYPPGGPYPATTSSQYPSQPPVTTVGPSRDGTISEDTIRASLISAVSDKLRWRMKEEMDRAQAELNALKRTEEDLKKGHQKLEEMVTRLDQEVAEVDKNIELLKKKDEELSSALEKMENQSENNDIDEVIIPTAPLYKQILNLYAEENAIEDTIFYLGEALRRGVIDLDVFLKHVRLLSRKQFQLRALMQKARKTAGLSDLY
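Fluorescence polarization binding of Tsg101 binding domain (10 uM final) to FITC-labeled PTAP peptide (50 nM final) in HEPES pH 7.5 buffer with NaCl, Tween 20, EDTA, TCEP. Compounds added before peptide; binding 20 min at RT.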
12-LOX inh: inhibitors of human 12S-lipoxygenase ALOX12. P18054. purified 12hLO, xylenol orange hydroperoxide absorbance. Potency, µM (highest dose often 108 µM), inactives show top-dose activity change, negative = inhibition, actives largely listed as inhibitors. 1.1% of 580,000 active. AID 1671190; note: % is set by controls: 0 for no effect and ±100 for the full control effect
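Hydroperoxide product was detected by ferrous iron/xylenol orange as the 573 to 405 nm absorbance ratio. Arachidonic acid at 40 uM (final) was turned over for 30 min at room temperature by 150 nM human 12hLO, pH 7.0 Hepes buffer, after 15 min compound preincubation.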
Eya2 phos inh: Eya2 (human) phosphatase inhibition | recombinant Eya2, OMFP fluorescence dephosphorylation (OMFP is methylfluorescein phosphate) | Potency, µM (series often up to 76.9 µM), without a hit: at the top dose activity, negative = inhibition, hits mostly inhibitors | 0.006% of 330,000 active; note: % is set by controls: 0 for no effect and ±100 for the full control effect
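Eya2 protein (added as 0.2 uM solution) was preincubated with compound for 10 min at ambient temperature in 50 mM HEPES pH 7.5, 50 mM NaCl, 5 uM MgCl2, 0.05% BSA, 1 mM DTT. OMFP (added at 50 uM) then reacted 10 min; fluorescence read at 485/525 nm.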
* = called active by the depositor; ! = not active in a repeat; [ ] = dose if it differs, or a comment. Unless noted, calls come from the whole dose curve; as a rule, active = well fitted curve in the direction sought with a large enough effect; inconclusive = small, poorly fitted or top-dose-only effect, or another doubt; inactive = no such curve, though single readings can be large; an effect the other way counts as inactive or inconclusive. Potency is the fitted concentration of half-maximal effect.

Results for COc1ccc(NC(=O)C2CN(S(=O)(=O)C3CC3)CC23CCCCC3)c(OC)c1 (stereo unspecified) ?
12-LOX inh: 33%

What do the screens show for `COc1cccc(NC(=O)CCC[C@H]2NC[C@@H]3C[C@H]2CN(Cc2ccccc2)C3)c1`?
12-LOX inh: 0%

What do the screens show for `COc1ccccc1-n1c(SCC(=O)NCC2CCCO2)nc2c([nH]c3ccccc32)c1=O` (stereo unspecified)?
USP2a inh: 3%; TSG101-PTAP inh: -3%; 12-LOX inh: 35µM*; Eya2 phos inh: -5%

How did COc1ccc(-n2cc(CN3CCCC(CO)C3)c(-c3cccc(F)c3)n2)cc1 (stereo unspecified) do in these assays?
12-LOX inh: -1%

Results for COc1cc(CNc2ccc(N3CCOCC3)cc2)cc(Br)c1OC ?
USP2a inh: -2%; TSG101-PTAP inh: -1%; 12-LOX inh: inconclusive; Eya2 phos inh: -7%

How did CN(C)c1ccc(C(=O)N2CCC3(CC2)NC(=O)N(Cc2ccc(F)cc2)C3=O)cc1 do in these assays?
12-LOX inh: 40%

What do the screens show for `O=C(O)CN1C(=O)/C(=C\c2cc(Br)ccc2OCc2ccc([N+](=O)[O-])cc2)SC1=S`?
USP2a inh: -1%; TSG101-PTAP inh: -10%; 12-LOX inh: 8.9µM*; Eya2 phos inh: 6%

What do the screens show for `CN1CCN(C)c2cnc(-c3ccc(C(=O)N(C)C)cc3)cc2C1`?
12-LOX inh: 28%[176 µM]

How did CC(=O)NC1(C)CCN(Cc2ccccc2-c2cccc(C(C)=O)c2)C1 (stereo unspecified) do in these assays?
12-LOX inh: 35µM*

What do the screens show for `Cc1ccc(-c2cc(C(=O)Nc3ccc(S(=O)(=O)Nc4onc(C)c4C)cc3)c3ccccc3n2)cc1`?
USP2a inh: 2%; TSG101-PTAP inh: -1%; 12-LOX inh: 35µM*; Eya2 phos inh: 13%

Results for Oc1cccc(Nc2nc(-c3ccccc3)nc3ccccc23)c1 ?
USP2a inh: 1%; TSG101-PTAP inh: -1%; 12-LOX inh: 40µM*!; Eya2 phos inh: -10%

What do the screens show for `Cn1c(C(=O)Nc2ccc(Cl)cc2)cc2cc(Cl)ccc21`?
USP2a inh: 0%; TSG101-PTAP inh: -1%; 12-LOX inh: 18µM*; Eya2 phos inh: -5%

What do the screens show for `CCCCCCCc1n[nH]c(=S)n1Cc1ccccc1`?
USP2a inh: 0%; TSG101-PTAP inh: 1%; 12-LOX inh: inconclusive; Eya2 phos inh: -27%

What do the screens show for `N#CCCN(CCC#N)C(=O)C1CCN(C(=O)c2cccs2)CC1`?
12-LOX inh: 27%

How did CC(=O)OCC=C(C)C do in these assays?
12-LOX inh: 1%[176 µM]

How did CN(C)c1ccc(-c2nc3cnccn3c2Nc2ccc3c(c2)OCCO3)cc1 do in these assays?
USP2a inh: -2%; TSG101-PTAP inh: -2%; 12-LOX inh: -3%; Eya2 phos inh: -4%

What do the screens show for `CC1=C[C@@H](CNC(=O)c2ccc(F)cc2)[C@H](C(C)C)C[C@H]1Cc1nnc(-c2ccncc2)o1`?
12-LOX inh: 3%

How did CCc1nnc(NS(=O)(=O)c2ccc(NC(=S)NC(=O)c3ccc(OC)c(OC)c3)cc2)s1 do in these assays?
USP2a inh: 2%; TSG101-PTAP inh: 0%; 12-LOX inh: 8.9µM*; Eya2 phos inh: -6%

How did CC(Sc1nc2cc(S(=O)(=O)N3CCCCC3)ccc2o1)C(=O)Nc1ccc(F)cc1Cl (stereo unspecified) do in these assays?
12-LOX inh: -26%

Results for CCOC(=O)Nc1ccc(NS(=O)(=O)c2ccc(C)cc2Cl)cc1 ?
12-LOX inh: 32µM*

Results for Cc1ccc(-n2nc3n(c2=O)CCN(C(=O)c2cccc(Cl)c2)C3)cc1 ?
12-LOX inh: 48%

How did O=[N+]([O-])c1ccccc1/C=C/C=N/Nc1ccc(S(=O)(=O)Nc2ccccc2)cc1[N+](=O)[O-] do in these assays?
12-LOX inh: -4%

How did CCOc1ccc2nc(SC3CC(=O)N(c4ccc(C)c(C)c4)C3=O)nc(C)c2c1 (stereo unspecified) do in these assays?
12-LOX inh: 28%

What do the screens show for `Cc1ccccc1C(=O)OCC1CCC[N+]2(C)CCCCC12` (stereo unspecified)?
12-LOX inh: 28µM*

Results for Cc1ccc(C(=O)NC(=S)c2c(C)cc3ccccn23)cc1 ?
12-LOX inh: 7.9µM*

Results for Cc1ccccc1-n1cc[nH]c1=S ?
USP2a inh: 2%; TSG101-PTAP inh: -11%; 12-LOX inh: inconclusive; Eya2 phos inh: inconclusive

How did CCOc1ccc(C(=O)Nc2nnc(NC(=S)Nc3ccccc3)s2)cc1 do in these assays?
USP2a inh: 1%; TSG101-PTAP inh: 0%; 12-LOX inh: -24%; Eya2 phos inh: -1%

Results for CC(Sc1nnc2c(Cl)cc(C(F)(F)F)cn12)c1ccc(F)cc1 (stereo unspecified) ?
12-LOX inh: -15%

What do the screens show for `O=C(NCC1CCCO1)c1ccccc1` (stereo unspecified)?
TSG101-PTAP inh: -7%; 12-LOX inh: 1%

Results for O=C(Nc1cccc(C(F)(F)F)c1)c1nc2c(o1)CCN(Cc1cccc(F)c1)CC2 ?
12-LOX inh: -5%[176 µM]

What do the screens show for `Clc1cc(Cl)c(N/N=C/C(Br)=C/c2ccccc2)c(Cl)c1`?
12-LOX inh: 6.3µM*

How did CCC(C)c1ccc(O)c(NC(=O)c2cccnc2)c1 (stereo unspecified) do in these assays?
USP2a inh: -6%; TSG101-PTAP inh: 1%; 12-LOX inh: 0%; Eya2 phos inh: 5%

Results for CCCc1sc(C(=O)Nc2ccccc2O)cc1CC ?
12-LOX inh: 13µM*

Results for CCc1ccc(-n2nc3cc(C)c(N)cc3n2)cc1 ?
USP2a inh: 1%; TSG101-PTAP inh: -8%; 12-LOX inh: 20µM*; Eya2 phos inh: 7%

What do the screens show for `CN1/C(=C/C(=S)NC(=O)C2(C)CC2(Cl)Cl)C(C)(C)c2ccccc21` (stereo unspecified)?
USP2a inh: 9%; TSG101-PTAP inh: -3%; 12-LOX inh: 22µM*; Eya2 phos inh: 3%

What do the screens show for `CNS(=O)(=O)c1ccc2c3c(cccc13)C(=O)N2C`?
USP2a inh: 3%; TSG101-PTAP inh: -2%; 12-LOX inh: 8.9µM*; Eya2 phos inh: 4%

How did Cc1cc(C)c2nc(NNC(=O)c3ccc(S(=O)(=O)N4CC(C)CC(C)C4)cc3)sc2c1 (stereo unspecified) do in these assays?
USP2a inh: -20%; TSG101-PTAP inh: -4%; 12-LOX inh: 6.3µM*; Eya2 phos inh: -3%

What do the screens show for `N=C(N)c1cccc(OCc2cccnc2)c1`?
12-LOX inh: 7.9µM*

Compound activity: PubChem BioAssay, National Center for Advancing Translational Sciences (NCATS)
